Counter-ions that a name gives are not always drawn. ± gives the standard deviation of the averaged measurements. Screen size: about 1,000 compounds; about 15 (2%) showed an effect of 50% or more. What follows is part of a selection rich in strong results, with near analogues and random picks from the rest.

This assay deals with HFF. Kind of assay: uninfected host cell viability relative to vehicle control; higher = less host cell toxicity. The settings on record: 5 µM; 72 h; oxygen 21 %.
On to `Nc1[nH]nc2nnc(-c3c(-c4ccccc4)nn4ccccc34)cc12`, for which the “uninfected host cell viability” value is 94.685 ± 0.091%.

Consider `CC(C)c1ccc2c(c1)CC[C@H]1[C@](C)(CN)CCC[C@]21C` [Lylamine hydrochloride], for which the “uninfected host cell viability” value was determined as 87.8 ± 1.4%.

In the case of `COc1ccc(NC(=O)c2ccc(-c3ccc(-c4noc(C)n4)cc3C)cc2)cc1OCCN(C)C`, the “uninfected host cell viability” value amounted to 36.9 ± 27%.

`C[C@H](NC[C@H](O)CP(=O)(O)CC1CCCCC1)c1ccc(Cl)c(Cl)c1`: the “uninfected host cell viability” value was 84.83 ± 0.31%.

On to `COCC(=O)O[C@]1(CCN(C)CCCc2nc3ccccc3[nH]2)CCc2cc(F)ccc2[C@@H]1C(C)C` [Mibefradil dihydrochloride], for which the “uninfected host cell viability” value came to 79.7 ± 4.6%.

Turning to `COC(=O)C1=C(C)NC(C)=C(C(=O)NCCCN2CCC(c3ccccc3)(c3ccccc3)CC2)C1c1ccc([N+](=O)[O-])cc1` (stereo not given), the “uninfected host cell viability” value came out at 81.9 ± 1.8%.

Regarding `CCOc1ccc(Nc2nc(-c3c(C)nc4ccccn34)cs2)cc1`, the “uninfected host cell viability” value was 73.8 ± 2.5%.

Consider `CCCCCCCCCCCCCCCCn1cc[n+](Cc2ccccc2)c1C`, for which the “uninfected host cell viability” value amounted to 32 ± 6.6%.

For the molecule `O=C(O)c1ccc(C=C2SC(=S)N(c3cccc(C(F)(F)F)c3)C2=O)cc1`, the “uninfected host cell viability” value was found to be 87.8 ± 0.91%.

`C[C@H](NC[C@H](O)CP(=O)(O)Cc1ccccc1)c1ccc(Cl)c(Cl)c1`: the “uninfected host cell viability” value stood at 87.23 ± 0.39%.

`CNC(=O)[C@@H](Cc1ccccc1)N(C)C(=O)[C@@H](Cc1ccc2ccccc2c1)N(C)C(=O)/C=C/CC(C)(C)N` [Tabimorelin]: the “uninfected host cell viability” value was 79.1 ± 1.2%.

Consider `COC(=O)C[C@](O)(CCCC(C)(C)O)C(=O)O[C@@H]1C(OC)=C[C@]23CCCN2CCc2cc4c(cc2[C@H]13)OCO4` [Homoharringtonine], for which the “uninfected host cell viability” value stood at 28.6 ± 2.8%.

As for `CC1=C(C(=O)OCCN(Cc2ccccc2)c2ccccc2)C(c2cccc([N+](=O)[O-])c2)C(P2(=O)OCC(C)(C)CO2)=C(C)N1` (stereo not given) [Efonidipine hydrochloride monoethanolate], the “uninfected host cell viability” value is 98.4 ± 7.4%.

Take `C[C@@H](CN1CCC(n2c(=O)[nH]c3cc(Cl)ccc32)CC1)NC(=O)c1ccc2ccccc2c1`: the “uninfected host cell viability” value was 94.4 ± 5.7%.

Regarding `COc1ccc2cccc(N3CCN(CCNC(=O)c4ccc(F)cc4)CC3)c2c1`, the “uninfected host cell viability” value stood at 82.7 ± 4%.

For the molecule `Cc1ccccc1C(=O)c1ccc(Nc2ccc(Br)cc2N)cc1Cl`, the “uninfected host cell viability” value was found to be 84 ± 2.2%.

As for `COC(=O)C1=C(C)NC(C)=C(C(=O)OCCCN2CCC(c3ccccc3)(c3ccccc3)CC2)[C@H]1c1cccc([N+](=O)[O-])c1` [(S)-(+)-Niguldipine hydrochloride], the “uninfected host cell viability” value is 76.95 ± 0.17%.

On to `O=C(/C=C/c1ccc(O)c(O)c1)O[C@H](Cc1ccc(O)c(O)c1)C(=O)O` [Rosmarinic acid], for which the “uninfected host cell viability” value was found to be 80.3 ± 1%.

Regarding `COC(=O)C1=C(C)NC(C)=C(C(=O)OC(C)C)C1c1cccc2nonc12` (stereo not given) [Isradipine], the “uninfected host cell viability” value is 104 ± 7.9%.

Regarding `O=C1CC2(CCCC2)CC(=O)N1CCNCC1COc2ccccc2O1` (stereo not given), the “uninfected host cell viability” value came to 85.64 ± 0.64%.

With `Nc1nc2c(cnn2CCc2ccccc2)c2nc(-c3ccco3)nn12`, the “uninfected host cell viability” value is 96.8 ± 2.3%.

Take `CC(/C=C/c1cccc(Oc2ccc(F)cc2)c1)N(O)C(N)=O` (stereo not given): the “uninfected host cell viability” value was found to be 82.8 ± 3.7%.

Turning to `Cn1cc(C2=C(c3cn(CCCSC(=N)N)c4ccccc34)C(=O)NC2=O)c2ccccc21` [Ro 31-8220 mesylate], the “uninfected host cell viability” value was 14.2 ± 0.54%.

`CC(C)NCC(O)c1ccc2ccccc2c1` (stereo not given) [Pronethalol hydrochloride]: the “uninfected host cell viability” value is 85.9 ± 2.6%.

Turning to `COc1ccc(Cl)cc1NC(=O)Nc1cc(C)nc2ccccc12`, the “uninfected host cell viability” value worked out at 70.73 ± 0.28%.

As to `CS(=O)(=O)Nc1c(O)ccc2c1CCCC2C1=NCCN1` (stereo not given), the “uninfected host cell viability” value came out at 84.9 ± 2.8%.

Consider `CCCn1c(=O)[nH]c2nc(-c3ccc(S(=O)(=O)O)cc3)[nH]c2c1=O`, for which the “uninfected host cell viability” value was 86.34 ± 0.58%.

Regarding `FC(F)(F)c1cccc(-c2noc(-c3cc(-c4ccccc4)c(C(F)(F)F)s3)n2)c1`, the “uninfected host cell viability” value amounted to 90.4 ± 2.4%.

In the case of `Nc1c(Br)cc(Br)cc1CN[C@H]1CC[C@H](O)CC1` [Ambroxol hydrochloride], the “uninfected host cell viability” value was 83.8 ± 1.4%.

For `COc1cc(C[C@H]2C(=O)OC[C@@H]2Cc2ccc(OC)c(OC)c2)ccc1O` [Arctigenin], the “uninfected host cell viability” value came out at 90 ± 1.6%.

Turning to `CCCCC[C@H](O)/C=C/[C@H]1[C@H](O)CC(=O)[C@@H]1CCCCCCC(=O)O` [Alprostadil], the “uninfected host cell viability” value stood at 91.7 ± 4.5%.

With `CCC(=O)NC[C@H](Cc1ccc(OCCc2nc(-c3ccccc3)oc2C)cc1)N/C(C)=C\C(=O)c1ccc(C(F)(F)F)cc1`, the “uninfected host cell viability” value amounted to 102 ± 1.4%.

In the case of `CCCCN1CCC(CCC(=O)c2cc(Cl)c(N)cc2OC)CC1`, the “uninfected host cell viability” value turned out to be 85.2 ± 6.5%.

As to `Cn1cnnc1Sc1c([N+](=O)[O-])ncn1C`, the “uninfected host cell viability” value was 89.361 ± 0.008%.

As to `CCn1c(=O)[nH]c2ccccc21`, the “uninfected host cell viability” value turned out to be 95.8 ± 5.6%.

As for `O=C(Nc1ccccc1)C12CC1C(=NO)c1ccccc1O2` (stereo not given), the “uninfected host cell viability” value came to 96.71 ± 0.12%.

With `CN1Cc2c(C(=O)OC(C)(C)C)ncn2-c2ccsc2C1=O`, the “uninfected host cell viability” value was determined as 97.9 ± 4.9%.

For the molecule `Cc1[nH]c(/C=C2\C(=O)Nc3ccc(S(=O)(=O)Cc4c(Cl)cccc4Cl)cc32)c(C)c1C(=O)N1CCC[C@@H]1CN1CCCC1`, the “uninfected host cell viability” value was determined as 89.5 ± 2.3%.

As for `CC(C)c1onc(-c2c(Cl)cccc2Cl)c1COc1ccc(/C=C/c2cccc(C(=O)O)c2)c(Cl)c1`, the “uninfected host cell viability” value is 96.2 ± 2.9%.

Turning to `CN1c2cc3c(cc2N=C(c2ccc(C(=O)O)cc2)c2ccccc21)C(C)(C)CCC3(C)C`, the “uninfected host cell viability” value came to 100 ± 8.6%.

With `CC(=Cc1ccc(C(=O)O)cc1)c1ccc2c(c1)C(C)(C)CCC2(C)C`, the “uninfected host cell viability” value worked out at 80.4 ± 2.1%.

On to `CCS(=O)(=O)N(C)[C@H]1c2cc(C#N)ccc2OC(C)(C)[C@@H]1O` (racemic) [Chromanol 293B], for which the “uninfected host cell viability” value came out at 91.3 ± 6.7%.

For `COc1ccc(NC(=O)c2ccc(-c3ccc(-c4noc(C)n4)cc3C)cc2)cc1N1CCN(C)CC1`, the “uninfected host cell viability” value was 70.2 ± 7.3%.

With `CN(Cc1ccccc1)C(=O)[C@H](Cc1ccc2ccccc2c1)NC(=O)[C@@H]1C[C@@H](O)CN1C(=O)c1cn(C)c2ccccc12`, the “uninfected host cell viability” value was 83.97 ± 0.68%.

For `CC(C)n1nnc2cc(C(=O)O)ccc21`, the “uninfected host cell viability” value came out at 100 ± 2.3%.

As for `CCN(c1ccccc1)c1cc(=NC)n(C)c(C)n1`, the “uninfected host cell viability” value turned out to be 92.2 ± 1.3%.

For `O=C1c2ccccc2C(Cc2ccnc(F)c2)(Cc2ccnc(F)c2)c2ccccc21`, the “uninfected host cell viability” value came to 90.8 ± 1.9%.

As to `CN(N=O)C(=O)N[C@@H](C=O)[C@@H](O)[C@H](O)[C@H](O)CO` [Streptozocin], the “uninfected host cell viability” value was found to be 86.9 ± 5.4%.

On to `CC(C)c1ccccc1S(=O)(=O)c1cc(N)c2ncccc2c1[N+](=O)[O-]`, for which the “uninfected host cell viability” value was found to be 73.2 ± 0.84%.

As to `Nc1nc(-c2ccc(Cl)c(Cl)c2)c(-c2ccncc2)s1` [CGH 2466 dihydrochloride], the “uninfected host cell viability” value was 87.4 ± 1.5%.

Consider `OC(CCCN1CCN(c2ncc(F)cn2)CC1)c1ccc(F)cc1` (stereo not given), for which the “uninfected host cell viability” value is 110 ± 17%.

Regarding `COc1ccc(-c2nc(-c3ccc(-c4cccc(Cl)c4)o3)[nH]c2-c2ccc(OC)cc2)cc1` [Neurodazine], the “uninfected host cell viability” value amounted to 80.3 ± 5.1%.

Consider `COc1ccc(NS(=O)(=O)c2ccc(I)cc2)cc1N1CCN(C)CC1`, for which the “uninfected host cell viability” value came out at 81.6 ± 2.9%.

In the case of `CN(C)CCCSC(=N)N` [Dimaprit dihydrochloride], the “uninfected host cell viability” value was 95.8 ± 1.1%.

In the case of `O=C(NC(NC(=S)Nc1ccc(F)c([N+](=O)[O-])c1)C(Cl)(Cl)Cl)C(c1ccccc1)c1ccccc1` (stereo not given), the “uninfected host cell viability” value was 86.1 ± 11%.

Values taken from the supplement of paper PMC4894684.
